Source: PubChem (National Center for Advancing Translational Sciences (NCATS))
Tau fluor counter = Counterscreen qHTS for Inhibitors of Tau Fibril Formation, Fluorescence Polarization | tau K18 P301L Alexa594 fluorescence, heparin fibrillization | Potency, µM (highest dose often 57.7 µM) | hit rate 0.93% among 280,000; further: nearly all actives have a fitted effect of over 55% in size
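Human tau K18 P301L (15 uM unlabeled, 0.24 uM Alexa 594-labeled) in 100 mM sodium acetate pH 7 with 20 uM heparin, 6 hr at 37 C. ThT 30 uM added, 1 hr ambient; Alexa 594 FP and total fluorescence read at 555/632 nm.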
Tau fibril ThT = qHTS for Inhibitors of Tau Fibril Formation, Thioflavin T Binding. recombinant tau K18 P301L (four-repeat tau fragment), heparin-induced fibrillization, ThT fluorescence. Potency, µM (titrated, usually from 57.4 µM), most hits filed as inhibitors. hit rate 2.1% among 270,000; further: nearly all actives have a fitted effect of over 55% in size
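Recombinant human tau K18 fragment […] carrying P301L, 15 uM unlabeled plus 0.24 uM Alexa 594-labeled, was fibrillized with 20 uM heparin in 100 mM sodium acetate pH 7 for 6 hr at 37 C; 30 uM ThT fluorescence read after 1 hr.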
KDM4E inh = qHTS Assay for Inhibitors of Human Jumonji Domain Containing 2E (JMJD2E); AID 2147, 2009; hit rate 1.6% among 230,000; Lysine-specific demethylase 4E (Homo sapiens), B2RXH2; JMJD2E catalytic domain, FDH-coupled NADH fluorescence (FDH is formaldehyde dehydrogenase); Potency, µM (doses to about 57.1 µM), usual class: inhibitors; active means well fitted inhibition curve with a large enough effect, not every such curve was filed as active; inconclusive means small, poorly fitted or top-dose-only effect, or another doubt; inactive means no such curve, though single readings can be large or run the other way; further: nearly all actives have a fitted effect of over 50% in size
Target sequence (B2RXH2 1-337 limits assumed): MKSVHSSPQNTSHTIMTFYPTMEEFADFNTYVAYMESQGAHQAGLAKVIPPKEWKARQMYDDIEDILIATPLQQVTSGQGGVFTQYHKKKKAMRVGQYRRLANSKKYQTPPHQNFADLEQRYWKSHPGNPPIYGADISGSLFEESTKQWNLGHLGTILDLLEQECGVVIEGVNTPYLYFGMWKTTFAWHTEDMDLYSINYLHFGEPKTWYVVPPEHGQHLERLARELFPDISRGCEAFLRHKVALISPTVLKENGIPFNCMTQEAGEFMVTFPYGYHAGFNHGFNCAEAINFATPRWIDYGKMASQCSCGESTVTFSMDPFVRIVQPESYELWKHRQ
TRb SRC2 PPI = qHTS for Inhibitors of the Interaction of Thyroid Hormone Receptor and Steroid Receptor Coregulator 2 | Thyroid hormone receptor beta (Homo sapiens), P10828 | TRbeta-SRC2 peptide binding, fluorescence polarization; receptor liganded with 1 µM T3 | Potency, µM (top dose mostly 106 µM), usual class: inhibitors | hit rate 0.065% among 280,000 | AID 1469, 2008; further: nearly all actives have a fitted effect of over 50% in size
Target sequence (P10828 whole entry, looked up): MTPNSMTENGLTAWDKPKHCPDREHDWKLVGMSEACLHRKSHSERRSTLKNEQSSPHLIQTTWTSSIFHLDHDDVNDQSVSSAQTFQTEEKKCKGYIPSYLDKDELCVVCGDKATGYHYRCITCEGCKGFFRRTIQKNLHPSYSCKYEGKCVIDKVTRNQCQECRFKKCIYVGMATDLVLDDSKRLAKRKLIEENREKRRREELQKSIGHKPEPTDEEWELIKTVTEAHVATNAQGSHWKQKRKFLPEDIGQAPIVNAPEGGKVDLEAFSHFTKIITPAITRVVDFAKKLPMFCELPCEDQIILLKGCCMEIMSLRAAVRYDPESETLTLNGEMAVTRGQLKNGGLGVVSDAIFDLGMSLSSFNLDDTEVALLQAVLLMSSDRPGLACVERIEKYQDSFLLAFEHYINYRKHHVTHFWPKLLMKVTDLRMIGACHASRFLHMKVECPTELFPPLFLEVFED
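Decrease in fluorescence polarization of 20 nM Texas Red SRC2 coactivator peptide flagged inhibition of its binding to 0.6 uM TRb LBD; 1 uM T3 included, incubation 5 hr, ex 555/em 632 nm.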
Tau fibril FP = qHTS for Inhibitors of Tau Fibril Formation, Fluorescence Polarization; K18 P301L tau heparin fibrillization, Alexa594 FP, 6 h; Potency, µM (titrated, usually from 57.7 µM), actives largely listed as inhibitors; Microtubule-associated protein tau (Homo sapiens), P10636; AID 1468, 2008; hit rate 0.39% among 280,000; further: nearly all actives have a fitted effect of over 55% in size
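Compound effects on tau fibrillization are measured by Alexa 594 fluorescence polarization (ex 555, em 632 nm). K18 P301L tau is used at 15 uM with 0.24 uM labeled tracer, and 20 uM heparin induces aggregation over 6 hr at 37 C.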
TexasRed fluor = Total Fluorescence Counterscreen for Inhibitors of the Interaction of Thyroid Hormone Receptor and Steroid Receptor Coregulator 2. TRb/SRC2 Texas Red total fluorescence interference. Potency, µM (titrated, usually from 106 µM). hit rate 0.29% among 280,000. AID 1479, 2009; active means well fitted curve in either direction with a large enough effect; inconclusive means small, poorly fitted or top-dose-only effect
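Flags fluorescent or light-absorbing compounds by total fluorescence, S + 2P, at 555 nm excitation and 632 nm emission. Mixture: 20 nM Texas Red SRC2 peptide, 0.6 uM human TRb LBD, 1 uM T3, 5% DMSO; compound exposure 5 h at ambient temperature.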
Large screens that a line does not name were inactive; ! = repeats disagree; [ ] = dose if it differs, or a comment. Rows were chosen to be rich in hits. Some 3.5% of all compounds tested hit in one or more screens of this group. Unless noted, the call rests on the fitted dose curve; in most records, active means well fitted curve in the direction sought with a large enough effect; inconclusive means small, poorly fitted or top-dose-only effect, or another doubt; inactive means no such curve, though single readings can be large; an effect the other way counts as inactive or inconclusive.

CCCc1nc2c(sc3nc4c(cc32)COC(C)(C)C4)c(=O)o1	none
CC1C/C(=C/c2cccn2C)C(=O)/C(=C/c2cccn2C)C1 (stereo unspecified)	Tau fluor counter inconclusive, Tau fibril ThT inconclusive, KDM4E inh inconclusive
NS(=O)(=O)c1ccc(N=Nc2c(O)c(C(=O)O)cc3ccccc23)cc1	Tau fluor counter inconclusive, Tau fibril ThT 5µM, Tau fibril FP inconclusive
Brc1ccc(N=Nc2ccc3ccccc3n2)cc1	Tau fibril ThT 1.1µM
Cc1c(N/N=C(\C#N)C(=O)c2ccccc2)c(=O)n(-c2ccccc2)n1C	Tau fibril ThT inconclusive, TexasRed fluor 2.24µM[quencher]
CCOC(=O)c1ccc(N=c2ssnc2Cl)cc1	Tau fibril ThT 28.2µM, KDM4E inh inconclusive, Tau fibril FP inconclusive
Cc1ccc(CN(Cc2ccco2)C(=O)COc2ccc(C(C)C)cc2)cc1	Tau fibril ThT inconclusive, TRb SRC2 PPI inconclusive, TexasRed fluor 0.0006µM[quencher] (no result: KDM4E inh)
O=C(NCc1ccccn1)C(=O)N/N=C/c1ccccc1O	KDM4E inh 6.31µM, Tau fibril FP inconclusive
CC1C2CC(CC1(C)C)N(C(=O)Nc1ccc3nccnc3c1)C2 (stereo unspecified)	KDM4E inh inconclusive
COc1ccc(Cl)cc1C(=O)Nc1cccc(-c2ccc3nncn3n2)c1	KDM4E inh 14.1µM
COc1ccc(N2CCN(CC(=O)Nc3cc(C)on3)CC2)cc1	KDM4E inh 25.1µM
COc1ccc(OC)c(/C=N/NC(=O)c2cc3c(OC)cccc3[nH]2)c1	Tau fluor counter inconclusive, KDM4E inh inconclusive (no result: Tau fibril ThT)
COc1ccc(N=Nc2nc(-c3ccccc3)c(-c3ccccc3)[nH]2)cc1	Tau fluor counter inconclusive, Tau fibril ThT 3.98µM
COc1cccc(C2NC(c3cccc(OC)c3O)C(C)C(=O)C2C)c1O (stereo unspecified)	KDM4E inh 20µM
Nc1cc(-c2ccc(Br)cc2)nn1S(=O)(=O)c1cccc2nsnc12	Tau fluor counter 12.6µM[quencher], Tau fibril ThT inconclusive
CCNc1nc(NCC)n2c(SCC(=O)O)nnc2n1	none
COc1ccc2c(c1)SCCC2=O	KDM4E inh inconclusive
COc1ccc2c(c1)S(=O)(=O)c1ccccc1N2	Tau fluor counter inconclusive, KDM4E inh inconclusive
Cc1cc(C(=O)N/N=C/c2ccc([N+](=O)[O-])cc2)c2ccccc2n1	none
O=C(O)c1nnn(-c2ccc([N+](=O)[O-])cc2)c1-c1ccccc1	KDM4E inh inconclusive
CN(c1ccccc1)S(=O)(=O)c1cccc(NC(=O)c2cc(=O)c3ccccc3o2)c1	Tau fluor counter 12.6µM[quencher]
COc1ccc(OC)c(CNS(=O)(=O)c2ccc3[nH]c4c(c3c2)CCCCC4)c1	Tau fluor counter inconclusive (no result: KDM4E inh)
CC1=C([N+](=O)[O-])C(c2cccc(Br)c2)C2=C(N1)c1ccccc1C2=O (stereo unspecified)	Tau fluor counter 14µM[quencher], Tau fibril ThT 16µM, Tau fibril FP inconclusive
O=C(Nc1cccc(S(=O)(=O)N2CCCCCC2)c1)c1cc(=O)c2ccccc2o1	Tau fluor counter 14.1µM[quencher], Tau fibril FP inconclusive
Cn1c(O)c(C2=c3ccccc3=NC2=O)[nH]c1=S	Tau fibril ThT inconclusive
O=S(=O)(Nc1cc(Sc2ncn[nH]2)c(O)c2ccccc12)c1ccccc1	Tau fluor counter inconclusive, Tau fibril ThT 11.2µM, KDM4E inh 12.6µM, TRb SRC2 PPI inconclusive, Tau fibril FP 25.1µM
Nc1nc(NCc2ccco2)nc(N2CCCCCC2)c1[N+](=O)[O-]	Tau fibril ThT inconclusive
CC1=C(C(=O)OCC(C)C)C2(O)C(=O)c3ccccc3C2(O)N1 (stereo unspecified)	Tau fibril ThT 7.9µM, Tau fibril FP inconclusive
CC1CN(C(=O)c2ccc(COc3ccc(C(C)C)cc3)o2)CC(C)O1 (stereo unspecified)	Tau fibril ThT inconclusive
CCOC(=O)CCCCC(=O)c1[nH]c(=O)[nH]c1CSCCO	none
Cc1ccc(NC(=O)CSc2nc(NS(=O)(=O)c3ccccc3)cc(=O)[nH]2)cc1	KDM4E inh inconclusive
O=C(O)c1ccccc1Nc1cccc(OCc2ccc3ccccc3n2)c1	Tau fluor counter 8.9µM[quencher], Tau fibril ThT 14µM
CC(C)NC(=O)COc1ccc(S(=O)(=O)N(C)Cc2ccccc2)cc1	none
COc1cc(C)ccc1OCCSc1nc2ccc(NC(=O)c3cccs3)cc2s1	Tau fluor counter 5µM[quencher], Tau fibril FP 10µM (no result: KDM4E inh)
CC(C)CNS(=O)(=O)c1ccc(CC(C)C)cc1	none
COc1cccc(NC(=S)Nc2ccc(O)cc2)c1	Tau fluor counter inconclusive, Tau fibril ThT 18µM, Tau fibril FP inconclusive
O=C(Nc1cccc(F)c1)c1ccc(S(=O)(=O)NCC2CCCO2)cc1 (stereo unspecified)	none
COc1cc2[nH]c(Cl)c([N+](=O)[O-])c2cc1OC	Tau fluor counter inconclusive, Tau fibril ThT 14µM, KDM4E inh 13µM, Tau fibril FP inconclusive
COc1ccc(OC)c(/C=N/NC(=O)c2cc3c(OC)cc(OC)cc3[nH]2)c1	Tau fluor counter 8.91µM[quencher], Tau fibril ThT 5.01µM, KDM4E inh inconclusive, Tau fibril FP inconclusive
CNC(=O)c1ccccc1F	none
O=C(Nc1ccccc1)Nc1ccc(S(=O)(=O)N2CCCCC2)cc1	Tau fluor counter 16µM[quencher], KDM4E inh inconclusive, Tau fibril FP 32µM
COc1ccc(NC(=O)c2cc(C(C)=O)n3ccccc23)cc1Cl	Tau fluor counter 28µM[quencher], Tau fibril FP inconclusive (no result: KDM4E inh)
CCCc1cc(=O)[nH]c(Nc2cc(Cl)cc(Cl)c2)n1	Tau fluor counter inconclusive, Tau fibril FP 11µM (no result: KDM4E inh)
CC(=O)Nc1ccc(Nc2nc3c(S(=O)(=O)c4cc(C)ccc4C)nnn3c3ccsc23)cc1	none (no result: KDM4E inh)
CC1=C(C(=O)Nc2cccc(F)c2)C2(CCCCCC2)OC1=O	none (no result: KDM4E inh)
COc1ccc2nc(N=Nc3ccc(N(C)C)cc3)sc2c1	Tau fluor counter inconclusive, Tau fibril ThT 0.89µM
Cc1cc(C)c(C(=O)CSc2nnc(N)s2)cc1C	none
CCOc1cc(/C=N/Nc2cccc(C(=O)O)c2)ccc1OC(=O)c1ccccc1	Tau fluor counter inconclusive, Tau fibril ThT inconclusive
COC(=O)CCc1c(C)[nH]c(C(=O)OCc2ccccc2)c1C	none
Cc1c(C(=O)Nc2ccccc2C(=O)N2CCOCC2)cccc1[N+](=O)[O-]	none
